Reference: PubChem BioAssay AID1159580 (chemical genetic matrix, 2015)
Several values for one entry are separate records, joined by “and”; a condition that tells them apart may be missing. Equal values may be shown once. Out of some 5,500 compounds screened, about 2,000 (36%) were called active. Not shown: some 18% with an inconclusive outcome. No stated cut-off is given here; in the data, active means normalized growth mostly below about 0.91 (no sharp cut-off); inconclusive means no clear call, values can overlap the other calls; inactive means mostly above about 0.92. Some of the results follow.

Experiment: chemical genetic growth profiling, strain panel (AID 1159580);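 further: tested at 20 µM; growth read once vehicle control cultures reached saturation at 30 °C; 1 = growth at the plate median or of vehicle wells; lower values mean less growth of the strain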
Conditions: growth OD

Measured: normalized growth

CC(=O)O[C@@H]1CC2C(C)(C)C(=O)C=C[C@]2(C)C2CC[C@]3(C)C(=CC(=O)O[C@H]3c3ccoc3)[C@@]21C (stereo partly drawn)
inactive: S. cerevisiae deletion strains, locus YAL013W, strain DEP1, active compounds read low 0.996 | S. cerevisiae deletion strains, locus YAL021C, strain ccr4, active compounds read low 1.01 | S. cerevisiae deletion strains, locus YAL026C, strain drs2, active compounds read low 1.01 | S. cerevisiae deletion strains, locus YAL030W, strain snc1, active compounds read low 1 | S. cerevisiae deletion strains, locus YBL061C, strain skt5, active compounds read low 1.03 | S. cerevisiae deletion strains, locus YBR009C, strain hhf1, active compounds read low 1.01 | S. cerevisiae deletion strains, locus YBR021W, strain FUR4, active compounds read low 0.988 | S. cerevisiae deletion strains, locus YBR023C, strain chs3, active compounds read low 1 | S. cerevisiae deletion strains, locus YBR171W, strain sec66, active compounds read low 1.01 | S. cerevisiae deletion strains, locus YBR229C, strain ROT2, active compounds read low 0.941 | S. cerevisiae deletion strains, locus YBR231C, strain swc5, active compounds read low 0.998 | S. cerevisiae deletion strains, locus YBR279W, strain paf1, active compounds read low 1.01 | S. cerevisiae deletion strains, locus YCL011C, strain gbp2, active compounds read low 0.993 | S. cerevisiae deletion strains, locus YCL016C, strain dcc1, active compounds read low 1.01 | S. cerevisiae deletion strains, locus YCL029C, strain bik1, active compounds read low 0.977 | S. cerevisiae deletion strains, locus YCL069W, strain vba3, active compounds read low 1 | S. cerevisiae deletion strains, locus YCR088W, strain abp1, active compounds read low 1.01 | S. cerevisiae deletion strains, locus YDL005C, strain med2, active compounds read low 0.995 | S. cerevisiae deletion strains, locus YDL035C, strain GPR1, active compounds read low 0.964 | S. cerevisiae deletion strains, locus YDL040C, strain nat1, active compounds read low 1 | S. cerevisiae deletion strains, locus YDL074C, strain BRE1, active compounds read low 0.979 | S. cerevisiae deletion strains, locus YDL101C, strain DUN1, active compounds read low 1 | S. cerevisiae deletion strains, locus YDL185W, strain tfp1, active compounds read low 0.959 | S. cerevisiae deletion strains, locus YDL192W, strain arf1, active compounds read low 0.978 | S. cerevisiae deletion strains, locus YDR001C, strain nth1, active compounds read low 1.01 | S. cerevisiae deletion strains, locus YDR069C, strain doa4, active compounds read low 1.02 | S. cerevisiae deletion strains, locus YDR101C, strain arx1, active compounds read low 0.956 | S. cerevisiae deletion strains, locus YDR137W, strain rgp1, active compounds read low 1.05 | S. cerevisiae deletion strains, locus YDR159W, strain sac3, active compounds read low 1.01 | S. cerevisiae deletion strains, locus YDR162C, strain NBP2, active compounds read low 0.988 | S. cerevisiae deletion strains, locus YDR195W, strain ref2 0.968 | S. cerevisiae deletion strains, locus YDR297W, strain sur2, active compounds read low 0.992 | S. cerevisiae deletion strains, locus YDR318W, strain mcm21, active compounds read low 0.983 | S. cerevisiae deletion strains, locus YDR334W, strain swr1, active compounds read low 1.01 | S. cerevisiae deletion strains, locus YDR335W, strain msn5, active compounds read low 1.01 | S. cerevisiae deletion strains, locus YDR388W, active compounds read low 0.983 | S. cerevisiae deletion strains, locus YDR392W, strain spt3, active compounds read low 1.01 | S. cerevisiae deletion strains, locus YDR502C, strain sam2, active compounds read low 1.02 | S. cerevisiae deletion strains, locus YEL003W, strain gim4, active compounds read low 1.01 | S. cerevisiae deletion strains, locus YEL037C, strain rad23, active compounds read low 1 | S. cerevisiae deletion strains, locus YEL061C, strain CIN8 (second series), active compounds read low 1.01 | S. cerevisiae deletion strains, locus YER015W, strain faa2, active compounds read low 1.01 | S. cerevisiae deletion strains, locus YER016W, strain bim1, active compounds read low 1.01 | S. cerevisiae deletion strains, locus YER110C, active compounds read low 0.966 | S. cerevisiae deletion strains, locus YER111C, strain swi4, active compounds read low 1.01 | S. cerevisiae deletion strains, locus YER155C, strain BEM2 (second series), active compounds read low 1 | S. cerevisiae deletion strains, locus YER155C, strain BEM2, active compounds read low 0.989 | S. cerevisiae deletion strains, locus YER167W, strain BCK2, active compounds read low 0.975 | S. cerevisiae deletion strains, locus YFR010W, strain ubp6, active compounds read low 1.01 | S. cerevisiae deletion strains, locus YGL078C, strain dbp3, active compounds read low 1.02 | S. cerevisiae deletion strains, locus YGL086W, strain mad1, active compounds read low 0.992 | S. cerevisiae deletion strains, locus YGL167C, strain pmr1, active compounds read low 1 | S. cerevisiae deletion strains, locus YGL173C, strain kem1, active compounds read low 1 | S. cerevisiae deletion strains, locus YGL227W, strain vid30, active compounds read low 1.01 | S. cerevisiae deletion strains, locus YGL240W, strain doc1, active compounds read low 1 | S. cerevisiae deletion strains, locus YGL248W, strain PDE1, active compounds read low 1.01 | S. cerevisiae deletion strains, locus YGL253W, strain hxk2, active compounds read low 0.998 | S. cerevisiae deletion strains, locus YGR135W, strain pre9, active compounds read low 1.1 | S. cerevisiae deletion strains, locus YGR252W, strain gcn5, active compounds read low 1.04 | S. cerevisiae deletion strains, locus YHR013C, strain ard1, active compounds read low 0.988 | S. cerevisiae deletion strains, locus YHR027C, strain rpn1, active compounds read low 0.993 | S. cerevisiae deletion strains, locus YHR030C, strain SLT2, active compounds read low 1.02 | S. cerevisiae deletion strains, locus YHR079C, strain IRE1 (second series), active compounds read low 0.982 | S. cerevisiae deletion strains, locus YHR079C, strain IRE1, active compounds read low 0.997 | S. cerevisiae deletion strains, locus YHR094C, strain hxt1, active compounds read low 0.969 | S. cerevisiae deletion strains, locus YHR129C, strain ARP1, active compounds read low 0.993 | S. cerevisiae deletion strains, locus YHR142W, strain chs7, active compounds read low 1.04 | S. cerevisiae deletion strains, locus YHR200W, strain rpn10, active compounds read low 0.994 | S. cerevisiae deletion strains, locus YIL066C, strain RNR3, active compounds read low 0.956 | S. cerevisiae deletion strains, locus YIL073C, strain SPO22, active compounds read low 0.989 | S. cerevisiae deletion strains, locus YIL125W, strain kgd1, active compounds read low 0.981 | S. cerevisiae deletion strains, locus YIR030C, strain dcg1, active compounds read low 0.987 | S. cerevisiae deletion strains, locus YJL092W, strain hpr5, active compounds read low 1 | S. cerevisiae deletion strains, locus YJL095W, strain BCK1 (second series), active compounds read low 0.999 | S. cerevisiae deletion strains, locus YJL095W, strain BCK1, active compounds read low 1.06 and 1.03 | S. cerevisiae deletion strains, locus YJL115W, strain asf1, active compounds read low 1 | S. cerevisiae deletion strains, locus YJL129C, strain trk1, active compounds read low 1.02 | S. cerevisiae deletion strains, locus YJL134W, strain LCB3, active compounds read low 0.97 | S. cerevisiae deletion strains, locus YJL154C, strain vps35, active compounds read low 1 | S. cerevisiae deletion strains, locus YJL164C, strain tpk1, active compounds read low 1 | S. cerevisiae deletion strains, locus YJL166W, strain qcr8, active compounds read low 1 | S. cerevisiae deletion strains, locus YJL168C, strain set2, active compounds read low 0.995 | S. cerevisiae deletion strains, locus YJL187C, strain SWE1 (second series), active compounds read low 1.03 | S. cerevisiae deletion strains, locus YJR066W, strain TOR1, active compounds read low 0.96 | S. cerevisiae deletion strains, locus YKL009W, strain mrt4, active compounds read low 0.986 | S. cerevisiae deletion strains, locus YKL068W, active compounds read low 0.992 | S. cerevisiae deletion strains, locus YKL085W, strain MDH1 (second series), active compounds read low 0.996 | S. cerevisiae deletion strains, locus YKL085W, strain MDH1, active compounds read low 0.996 | S. cerevisiae deletion strains, locus YKL160W, strain elf1, active compounds read low 1.01 | S. cerevisiae deletion strains, locus YKR001C, strain vps1, active compounds read low 0.985 | S. cerevisiae deletion strains, locus YKR026C, strain gcn3, active compounds read low 1.01 | S. cerevisiae deletion strains, locus YKR091W, strain srl3, active compounds read low 1 | S. cerevisiae deletion strains, locus YLL001W, strain dnm1, active compounds read low 1.01 | S. cerevisiae deletion strains, locus YLL026W, active compounds read low 1.02 | S. cerevisiae deletion strains, locus YLL041C, strain sdh2, active compounds read low 1.02 | S. cerevisiae deletion strains, locus YLR027C, strain aat2, active compounds read low 1.01 | S. cerevisiae deletion strains, locus YLR039C, strain RIC1, active compounds read low 0.971 | S. cerevisiae deletion strains, locus YLR058C, strain SHM2, active compounds read low 0.981 | S. cerevisiae deletion strains, locus YLR102C, strain apc9, active compounds read low 0.974 | S. cerevisiae deletion strains, locus YLR113W, strain HOG1, active compounds read low 0.962 | S. cerevisiae deletion strains, locus YLR221C, strain rsa3, active compounds read low 1 | S. cerevisiae deletion strains, locus YLR258W, strain gsy2, active compounds read low 1 | S. cerevisiae deletion strains, locus YLR262C, strain YPT6 (second series), active compounds read low 1.01 | S. cerevisiae deletion strains, locus YLR268W, strain sec22, active compounds read low 0.964 | S. cerevisiae deletion strains, locus YLR320W, strain mms22, active compounds read low 1.01 | S. cerevisiae deletion strains, locus YLR342W, strain FKS1 (second series), active compounds read low 1 | S. cerevisiae deletion strains, locus YLR342W, strain FKS1, active compounds read low 0.999 | S. cerevisiae deletion strains, locus YLR357W, strain rsc2, active compounds read low 1.03 | S. cerevisiae deletion strains, locus YLR370C, strain arc18, active compounds read low 1.02 | S. cerevisiae deletion strains, locus YLR371W, strain rom2, active compounds read low 0.967 | S. cerevisiae deletion strains, locus YLR384C, strain iki3, active compounds read low 1.02 | S. cerevisiae deletion strains, locus YLR418C, strain cdc73, active compounds read low 1.04 | S. cerevisiae deletion strains, locus YML016C, strain PPZ1, active compounds read low 0.973 | S. cerevisiae deletion strains, locus YML032C, strain rad52, active compounds read low 0.966 | S. cerevisiae deletion strains, locus YML120C, strain ndi1, active compounds read low 0.993 | S. cerevisiae deletion strains, locus YML124C, strain tub3, active compounds read low 0.989 | S. cerevisiae deletion strains, locus YMR058W, strain fet3, active compounds read low 1 | S. cerevisiae deletion strains, locus YMR078C, strain ctf18, active compounds read low 0.983 | S. cerevisiae deletion strains, locus YMR125W, strain sto1, active compounds read low 0.999 | S. cerevisiae deletion strains, locus YMR129W, active compounds read low 1 | S. cerevisiae deletion strains, locus YMR205C, strain PFK2, active compounds read low 1 | S. cerevisiae deletion strains, locus YMR223W, strain ubp8, active compounds read low 1.01 | S. cerevisiae deletion strains, locus YMR231W, strain pep5, active compounds read low 1.01 | S. cerevisiae deletion strains, locus YMR307W, strain GAS1, active compounds read low 0.896 | S. cerevisiae deletion strains, locus YNL067W, strain RPL9B, active compounds read low 1.04 | S. cerevisiae deletion strains, locus YNL071W, strain lat1, active compounds read low 1.01 | S. cerevisiae deletion strains, locus YNL153C, strain GIM3, active compounds read low 1.02 | S. cerevisiae deletion strains, locus YNL183C, strain NPR1, active compounds read low 0.993 | S. cerevisiae deletion strains, locus YNL209W, strain ssb2, active compounds read low 0.991 | S. cerevisiae deletion strains, locus YNL233W, strain BNI4, active compounds read low 1.02 | S. cerevisiae deletion strains, locus YNL248C, strain rpa49, active compounds read low 1.02 | S. cerevisiae deletion strains, locus YNL250W, strain rad50, active compounds read low 0.994 | S. cerevisiae deletion strains, locus YNL271C, strain bni1, active compounds read low 0.988 | S. cerevisiae deletion strains, locus YNL298W, strain CLA4, active compounds read low 0.963 | S. cerevisiae deletion strains, locus YNL307C, strain MCK1, active compounds read low 0.991 | S. cerevisiae deletion strains, locus YNL322C, strain KRE1 (second series), active compounds read low 1 | S. cerevisiae deletion strains, locus YNR049C, strain mso1, active compounds read low 1.02 | S. cerevisiae deletion strains, locus YNR052C, strain pop2, active compounds read low 1.02 | S. cerevisiae deletion strains, locus YOL006C, strain TOP1, active compounds read low 0.97 | S. cerevisiae deletion strains, locus YOL012C, strain htz1 0.746 | S. cerevisiae deletion strains, locus YOL147C, strain pex11, active compounds read low 0.982 | S. cerevisiae deletion strains, locus YOR001W, strain rrp6, active compounds read low 1.01 | S. cerevisiae deletion strains, locus YOR061W, strain CKA2, active compounds read low 0.948 | S. cerevisiae deletion strains, locus YOR069W, strain VPS5, active compounds read low 0.992 | S. cerevisiae deletion strains, locus YOR070C, strain gyp1, active compounds read low 1.02 | S. cerevisiae deletion strains, locus YOR080W, strain dia2, active compounds read low 0.995 | S. cerevisiae deletion strains, locus YOR083W, strain WHI5, active compounds read low 1 | S. cerevisiae deletion strains, locus YOR106W, strain vam3, active compounds read low 1.01 | S. cerevisiae deletion strains, locus YOR136W, strain idh2, active compounds read low 0.986 | S. cerevisiae deletion strains, locus YOR144C, strain elg1, active compounds read low 0.979 | S. cerevisiae deletion strains, locus YOR184W, strain ser1, active compounds read low 0.935 | S. cerevisiae deletion strains, locus YOR231W, strain MKK1, active compounds read low 1.03 | S. cerevisiae deletion strains, locus YOR265W, strain rbl2, active compounds read low 1.03 | S. cerevisiae deletion strains, locus YOR270C, strain vph1, active compounds read low 1.07 | S. cerevisiae deletion strains, locus YOR290C, strain snf2, active compounds read low 0.996 | S. cerevisiae deletion strains, locus YOR316C, strain cot1, active compounds read low 0.981 | S. cerevisiae deletion strains, locus YPL051W, strain arl3, active compounds read low 1.01 | S. cerevisiae deletion strains, locus YPL078C, strain atp4, active compounds read low 1 | S. cerevisiae deletion strains, locus YPL106C, strain sse1, active compounds read low 0.986 | S. cerevisiae deletion strains, locus YPL240C, strain hsp82, active compounds read low 1 | S. cerevisiae deletion strains, locus YPL241C, strain CIN2, active compounds read low 0.981 | S. cerevisiae deletion strains, locus YPL256C, strain CLN2, active compounds read low 1 | S. cerevisiae deletion strains, locus YPR119W, strain clb2, active compounds read low 0.988 | S. cerevisiae deletion strains, locus YPR141C, strain kar3, active compounds read low 0.992 | S. cerevisiae deletion strains, locus YPR163C, strain tif3, active compounds read low 0.971 | S. cerevisiae deletion strains, locus YPR167C, strain met16, active compounds read low 0.997 | S. cerevisiae deletion strains, strain wtn01, active compounds read low 0.961 | S. cerevisiae strains, strain wild type, active compounds read low 0.97
